We go through five molecules from PubChem BioAssay.

Active and inactive are the calls of the source. Unless noted, how the calls were made is not given here.

A short description of assay [1]: anti-His antibody binders, primary screen, artefact control for SMM control protein annotation, biochemical, small-molecule microarray, 635 nm fluorescence (AID 1128).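 Further: score merges feature fluorescence with signal-to-noise for each printed compound spot.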 As to conditions: anti-His Alexa647 antibody binding, higher = more signal.
Assay [2] relates to Human papillomavirus type 1a E7 protein (residues 1-88). As to the kind of experiment: HPV1a E7 small-molecule binders, primary screen, biochemical, small-molecule microarray, residues 1-88, 635 nm (AID 1129). As to conditions: small-molecule microarray binding, fluorescence 635 nm; higher = more signal.
Assay [3] concerns the target Focal adhesion kinase 1 (Homo sapiens) (UniProt Q05397). As to the kind of experiment: small-molecule microarray binders of FAK, primary screen, biochemical, 635/667 nm fluorescence, BSA, DTT (AID 1130).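 Further: composite of spot emission at 667 nm and signal to noise over triplicate slides.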 As to conditions: PTK2 binding, 635 nm fluorescence, higher = more signal.
Assay [4] relates to Fibrinogen (Alexa647-labelled). As to the kind of experiment: fibrinogen binders on compound microarrays, profiling panel, artefact control for SMM control-protein annotation, biochemical, small-molecule microarray, 635/667 nm fluorescence (AID 1131).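 Further: z-score merges 667 nm fluorescence with per-spot signal-to-noise over triplicate slides.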 As to conditions: fibrinogen-A647 binding fluorescence, higher = more signal.
For assay [5], the target named is Follistatin (Homo sapiens) (UniProt P19883). As to the kind of experiment: follistatin binders on small-molecule microarrays, primary screen, biochemical, small-molecule microarray, 635/667 nm fluorescence (AID 1132). As to conditions: FST binding, 635 nm fluorescence, higher = more signal.
Assay [6] has as its target Fibroblast growth factor 2 (Homo sapiens) (UniProt P09038). The assay is described as follows: FGF2 binders on small-molecule microarrays, primary screen, biochemical, small-molecule microarray, 635/667 nm fluorescence (AID 1133). As to conditions: small-molecule microarray binding, FGF2, fluorescence 635/667; higher = more signal.
Assay [7] is described as follows: mitochondrial membrane potential change in A549 cells, profiling panel, cell-based, JC-1 fluorescence, basal, 24 h, 100 nL (AID 1138).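 Further: A549 lung adenocarcinoma cells under basal conditions with no added stimulus; test concentration not given here.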 As to conditions: higher = more signal.
Assay [8] has as its system Lefty1. The assay is described as follows: Lefty1 binders on small-molecule microarrays, primary screen, biochemical, small-molecule microarray, 635/667 nm fluorescence (AID 1139). As to conditions: small-molecule microarray binding, fluorescence 635/667; higher = more signal.
The subject of assay [9] is wheat germ agglutinin (Triticum aestivum), Alexa647-labelled. As to the kind of experiment: wheat germ agglutinin binders on compound microarrays, profiling panel, artefact control for SMM control-protein annotation, biochemical, small-molecule microarray, 635/667 nm fluorescence (AID 1140).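 Further: score merges 667 nm feature emission with signal to noise over triplicate slides.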 As to conditions: WGA-A647 binding, 635 nm fluorescence, higher = more signal.
Assay [10] deals with Luciferin 4-monooxygenase (Photinus pyralis) (UniProt P08659). The assay is described as follows: firefly luciferase enzyme inhibitors, primary screen, biochemical, luminescence, purified enzyme, 2006 set (AID 1141).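 Further: cell-free assay with purified firefly luciferase at 100 ng per well in PBS; test concentration not given here.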 As to conditions: SteadyGlo luminescence, 30 min, higher = more signal, called active from +8 up or from −8 down.
The subject of assay [11] is Wnt5a (protein binding on small-molecule microarray). As to the kind of experiment: Wnt5a binders on small-molecule microarray, primary screen, biophysical, 635/667 nm fluorescence (AID 1142).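 Further: fluorescence read at 667 nm with signal to noise per printed feature.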 As to conditions: 635 nm fluorescence, higher = more signal.
A short description of assay [12]: cell viability in Huh7 cells, primary screen, cytotoxicity control for HCV replication inhibitor project, CellTiter-Glo luminescence, basal, 48 h (AID 1143).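 Further: Huh7 hepatoma cells carrying a hepatitis C replication reporter with no stimulus; test concentration not given here.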 As to conditions: Huh7 HCV replicon, higher = more signal, called active from +8 up or from −8 down. In general terms: ATP-based viability assays read luminescence as a measure of living cells.
Assay [13] can be described thus: P. aeruginosa biofilm formation inhibitors, primary screen, PAO1 strain, BacTiter-Glo luminescence, LB-PBS (AID 1144). As to conditions: 12 h, higher = more signal.
The nature of assay [14]: CREB reporter modulators without forskolin, primary screen, cell-based, PC12, CRE-LacZ reporter, unstimulated (AID 1145). As to conditions: no forskolin, luminescence, 4.5 h, higher = more signal, called active from +8 up or from −8 down.
Assay [15] can be described thus: CREB reporter modulators under forskolin, primary screen, cell-based, PC12, CRE-LacZ reporter, forskolin-stimulated (AID 1146).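 Further: PC12 cells with 6xCRE LacZ reporter stimulated by forskolin 10 µM; beta-galactosidase reporter signal reflecting CREB driven transcription.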 As to conditions: luminescence, 4.5 h, higher = more signal, called active from +8 up or from −8 down.
Assay [16] concerns the target Streptavidin (Streptomyces avidinii) (UniProt P22629). The assay is described as follows: streptavidin binders on small-molecule microarray, primary screen, artefact control for SMM compound annotation, biophysical, 635/667 nm fluorescence (AID 1147).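 Further: signal reflects streptavidin binding to arrayed compounds as a control protein.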 As to conditions: streptavidin binding, higher = more signal.
A short description of assay [17]: small-molecule binders of probe aInhba, primary screen, biochemical, small-molecule microarray, 635/667 nm fluorescence (AID 1148).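 Further: score merges 667nm spot fluorescence with signal-to-noise for antibody binding to printed compounds.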 As to conditions: higher = more signal.
The target in assay [18] is Torsin-1A (Homo sapiens) (UniProt O14656). As to the kind of experiment: torsin A binders from cell lysate, primary screen, small-molecule microarray, wild-type, 635/667 nm (AID 1149). As to conditions: COS7 hTOR1A-WT lysate, 635 nm fluorescence, higher = more signal.
Assay [19] has the same target. The assay is described as follows: small-molecule binders of mutant TOR1A in lysate, primary screen, cell lysate, small-molecule microarray, COS7 lysate, 635/667 nm fluorescence (AID 1150).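 Further: score pools 667 nm emission and signal to noise measuring lysate protein binding.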 As to conditions: COS7 hTOR1A mutant lysate, 635 nm fluorescence, higher = more signal.
In assay [20] the test system is Sonic hedgehog protein (Shh). As to the kind of experiment: small-molecule binders of Shh protein, primary screen, biochemical, small-molecule microarray, 635/667 nm fluorescence (AID 1151).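 Further: Shh protein binding to compounds spotted on small-molecule microarray slides; score combines spot fluorescence intensity with signal-to-noise across triplicate slides.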 As to conditions: small-molecule microarray binding, 635 nm fluorescence; higher = more signal.

Sequence of Streptavidin (Streptomyces avidinii) (P22629 whole entry, looked up): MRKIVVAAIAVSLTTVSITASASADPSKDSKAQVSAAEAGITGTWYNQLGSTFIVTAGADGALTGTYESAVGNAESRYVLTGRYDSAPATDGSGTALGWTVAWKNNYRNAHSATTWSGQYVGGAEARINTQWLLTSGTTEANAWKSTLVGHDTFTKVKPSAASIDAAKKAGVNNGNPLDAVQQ
Sequence of Fibroblast growth factor 2 (Homo sapiens) (P09038 whole entry, looked up): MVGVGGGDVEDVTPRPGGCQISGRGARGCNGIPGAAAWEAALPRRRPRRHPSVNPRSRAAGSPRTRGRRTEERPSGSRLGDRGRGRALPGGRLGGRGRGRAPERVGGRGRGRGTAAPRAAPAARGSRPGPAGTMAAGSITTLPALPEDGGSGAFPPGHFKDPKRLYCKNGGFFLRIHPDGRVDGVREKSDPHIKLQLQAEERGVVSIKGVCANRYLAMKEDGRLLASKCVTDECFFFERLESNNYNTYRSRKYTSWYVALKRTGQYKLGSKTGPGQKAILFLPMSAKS
Sequence of Follistatin (Homo sapiens) (P19883 whole entry, looked up): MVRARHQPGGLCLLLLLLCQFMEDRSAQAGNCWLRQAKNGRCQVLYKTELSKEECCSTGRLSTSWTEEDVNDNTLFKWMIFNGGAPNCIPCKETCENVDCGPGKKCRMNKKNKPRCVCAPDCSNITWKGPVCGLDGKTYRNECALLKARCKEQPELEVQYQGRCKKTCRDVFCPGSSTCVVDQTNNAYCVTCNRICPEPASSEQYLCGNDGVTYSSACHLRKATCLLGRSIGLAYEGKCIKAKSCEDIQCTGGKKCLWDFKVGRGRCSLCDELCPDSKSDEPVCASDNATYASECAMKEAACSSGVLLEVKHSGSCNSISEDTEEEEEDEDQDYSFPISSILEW
Sequence of Luciferin 4-monooxygenase (Photinus pyralis) (P08659 whole entry, looked up): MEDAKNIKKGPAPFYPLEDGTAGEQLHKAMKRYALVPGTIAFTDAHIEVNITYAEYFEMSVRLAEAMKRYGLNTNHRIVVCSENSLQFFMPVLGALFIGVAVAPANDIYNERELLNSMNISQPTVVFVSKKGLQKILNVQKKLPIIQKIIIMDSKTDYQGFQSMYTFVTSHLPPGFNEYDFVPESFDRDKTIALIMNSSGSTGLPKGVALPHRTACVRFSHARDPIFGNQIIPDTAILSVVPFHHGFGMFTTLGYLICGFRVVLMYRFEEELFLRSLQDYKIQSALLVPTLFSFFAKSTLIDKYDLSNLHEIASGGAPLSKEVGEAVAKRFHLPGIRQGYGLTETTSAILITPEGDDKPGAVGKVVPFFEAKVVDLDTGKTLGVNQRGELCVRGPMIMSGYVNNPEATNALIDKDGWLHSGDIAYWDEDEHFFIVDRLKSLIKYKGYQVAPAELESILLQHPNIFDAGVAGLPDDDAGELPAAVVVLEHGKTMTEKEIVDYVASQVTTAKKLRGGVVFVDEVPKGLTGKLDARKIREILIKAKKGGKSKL
Sequence of Torsin-1A (Homo sapiens) (O14656 whole entry, looked up): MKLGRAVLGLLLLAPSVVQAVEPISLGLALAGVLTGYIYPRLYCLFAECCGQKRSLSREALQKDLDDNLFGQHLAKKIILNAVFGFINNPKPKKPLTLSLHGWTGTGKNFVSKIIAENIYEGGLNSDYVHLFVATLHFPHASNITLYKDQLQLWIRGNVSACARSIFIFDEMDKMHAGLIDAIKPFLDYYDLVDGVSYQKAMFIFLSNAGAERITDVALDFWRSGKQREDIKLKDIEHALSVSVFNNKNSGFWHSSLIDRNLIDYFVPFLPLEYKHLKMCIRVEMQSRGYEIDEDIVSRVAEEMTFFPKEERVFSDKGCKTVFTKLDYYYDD
Sequence of Focal adhesion kinase 1 (Homo sapiens) (Q05397 whole entry, looked up): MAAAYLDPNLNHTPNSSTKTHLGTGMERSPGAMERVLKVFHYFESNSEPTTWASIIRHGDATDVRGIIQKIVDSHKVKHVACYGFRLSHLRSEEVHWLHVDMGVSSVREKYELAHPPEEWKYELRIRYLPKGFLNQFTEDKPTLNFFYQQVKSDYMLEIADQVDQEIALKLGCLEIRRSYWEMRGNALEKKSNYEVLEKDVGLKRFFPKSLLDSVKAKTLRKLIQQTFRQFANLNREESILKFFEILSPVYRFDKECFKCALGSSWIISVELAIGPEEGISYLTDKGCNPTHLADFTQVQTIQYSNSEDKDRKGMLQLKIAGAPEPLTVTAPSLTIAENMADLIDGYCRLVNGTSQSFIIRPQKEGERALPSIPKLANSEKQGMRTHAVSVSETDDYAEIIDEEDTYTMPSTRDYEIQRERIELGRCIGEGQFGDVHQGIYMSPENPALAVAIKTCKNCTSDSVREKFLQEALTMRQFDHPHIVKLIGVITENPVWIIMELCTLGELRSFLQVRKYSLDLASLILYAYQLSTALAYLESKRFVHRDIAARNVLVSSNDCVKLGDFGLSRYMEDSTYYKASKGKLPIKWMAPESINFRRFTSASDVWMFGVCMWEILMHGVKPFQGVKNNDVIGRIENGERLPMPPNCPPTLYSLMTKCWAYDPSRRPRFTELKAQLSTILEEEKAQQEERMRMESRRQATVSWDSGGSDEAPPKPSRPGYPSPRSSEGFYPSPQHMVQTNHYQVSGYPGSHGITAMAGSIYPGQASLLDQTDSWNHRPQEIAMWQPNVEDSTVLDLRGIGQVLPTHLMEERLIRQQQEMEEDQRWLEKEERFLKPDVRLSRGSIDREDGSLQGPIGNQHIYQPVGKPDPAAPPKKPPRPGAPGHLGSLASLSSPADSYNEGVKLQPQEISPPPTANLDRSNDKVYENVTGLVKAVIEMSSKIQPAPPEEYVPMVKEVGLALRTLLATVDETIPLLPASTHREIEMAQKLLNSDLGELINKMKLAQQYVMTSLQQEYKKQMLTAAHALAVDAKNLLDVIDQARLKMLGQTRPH

For `C=C(C(=O)CC[C@@H](OC(=O)c1cccnc1)c1ccc(OCCO)cc1)C(C)C`, the composite z-score in assay [1] was 0.222; in assay [2], 0.314; in [3], -0.17; in [4], -0.0579; in [5], 1.43; in assay [6], 1.16. Also, the composite z-score in assay [8] was 1.21; in assay [9], 0.752; in [11], 0.725; in assay [16] it was -0.136; in assay [17] it was -0.128; in [18], 0.0998. Also, the composite z-score in [19] worked out at 0.97; in assay [20], 1.58. Besides, the z-score in assay [7] was -0.358; in [10], -3.48 (inactive); in [12], -8.32 (active); in assay [13], 0.118 (inactive); in [14], 20 (active); in assay [15], 0.12 (inactive).
Regarding `CCOC(=O)C[C@H]1[C@H](OC(=O)c2ccccc2-c2ccccc2)[C@@H](NC(=O)c2ccc(-c3ccccc3)cc2)c2cc(OCCCO)ccc2N1C(=O)c1ccccc1`, the composite z-score in [1] turned out to be 0.426; in assay [2], 0.78; in assay [3], 0.177; in [4] it was 0.58; in [5], 0.77; in assay [6], 0.466. The composite z-score in assay [8] was 0.935; in assay [9], 0.17; in assay [11], 0.0187; in assay [16], 0.236; in assay [17] it was 0.0569; in assay [18] it was -0.29. Moreover, the composite z-score in assay [19] was 0.272; in [20] it was 0.684. For the same molecule, the z-score in assay [7] was 1.39; in assay [10], -0.0993 (inactive); in [12], -0.134 (inactive); in assay [13], 0.945 (inactive); in assay [14], 3.85 (inactive); in assay [15], -1.14 (inactive).
`COC(=O)[C@@]1(Cc2ccc(OC)cc2)[C@H]2c3cc(C(=O)N(C)C)n(Cc4ccc(OC)c(OC)c4)c3C[C@H]2CN1C(=O)c1ccccc1`: the composite z-score in [1] was 1.26; in assay [2], 1.25; in assay [3], 0.96; in [4], 0.844; in assay [5], 0.745; in assay [6], -0.3. Besides, the composite z-score in [8] is -0.257; in assay [9], 0.951; in assay [11], 0.171; in [16], 1.67; in assay [17] it was 0.55; in assay [18], 0.258. For the same molecule, the figures for the composite z-score in assay [19] and in assay [20] were 1.17 and -0.521, respectively. Further, the z-score in assay [7] is 0.327; in [10], 1.72 (inactive); in assay [12], -2.97 (inactive); in assay [13] it was 0.437 (inactive); in [14], 0.583 (inactive); in [15], 0.292 (inactive).
As for `COCCOC(=O)N1C(=O)[C@@]2(c3cc(C#CCC(C(=O)OC)C(=O)OC)ccc31)[C@H](c1ccccc1OCCO)N1[C@H](c3ccccc3)[C@H](c3ccccc3)OC(=O)[C@H]1[C@@H]2C(=O)Nc1nc2ccccc2s1`, the composite z-score in assay [1] was 2.04; in assay [2] it was 0.946; in assay [3], 0.767; in assay [4], 0.945; in [5], 1.16; in assay [6], 1.58. In addition, the composite z-score in [8] stood at 1.55; in assay [9], 0.577; in [11] it was 0.964; in [16], 0.129; in [17], 0.135; in [18], 0.983. For the same molecule, the composite z-score in assay [19] stood at 1.08; in [20], 1.49. The z-score was -1.64 in assay [7]; -2.57 (inactive) in assay [10]; -2.67 (inactive) in assay [12]; -1.9 (inactive) in [13]; -0.375 (inactive) in assay [14]; -0.705 (inactive) in assay [15].
As to `CC(C)(C)OC(=O)CC[C@@]1(C(=O)NCC(O)CO)N=C(c2ccc(OCCCO)cc2)O[C@@H]1c1ccccc1` (stereo not given in full), the composite z-score is 0.0885 in assay [1]; 0.913 in [2]; 0.415 in assay [3]; 0.681 in assay [4]; 0.392 in [5]; -0.691 in assay [6]. Further, the composite z-score is -0.0491 in [8]; 0.467 in assay [9]; 0.0271 in assay [11]; -0.0256 in assay [16]; -0.0361 in [17]; 1.07 in [18]. In addition, the composite z-score was 1.01 in assay [19] and -0.887 in [20]. Besides, the z-score in assay [7] was 0.477; in assay [10], -0.962 (inactive); in assay [12], 0.496 (inactive); in assay [13], -1.15 (inactive); in assay [14] it was 2.06 (inactive); in [15], -0.904 (inactive).
